Measurements reported in PubChem BioAssay (NCI).
Where “and” joins values, the source holds several entries; their conditions need not be identical. Identical values can stand only once. About 83,000 compounds went through this panel and 20% of them were active in at least one assay; those are over-represented in the sample as a whole.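 Values shown are percent growth following 48 h exposure of cells in 96-well plates to a single concentration of compound; below 10 was considered active.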 Calls of active or inactive are those of the source.

Tests used:
Test in all cases: NCI-60 one-dose screen, 48 h (100 = growth as untreated, 0 = no growth, -100 = all killed)
Conditions in all cases: 10 µM unless noted
[1] = tested on: SR leukemia
[2] = tested on: RPMI-8226 leukemia
[3] = tested on: OVCAR-8 ovarian
[4] = tested on: OVCAR-5 ovarian
[5] = tested on: OVCAR-4 ovarian
[6] = tested on: SK-OV-3 ovarian
[7] = tested on: IGROV1 ovarian
[8] = tested on: OVCAR-3 ovarian
[9] = tested on: HS 578T breast
[10] = tested on: NCI/ADR-RES ovarian

SMILES | growth [1] | growth [2] | growth [3] | growth [4] | growth [5] | growth [6] | growth [7] | growth [8] | growth [9] | growth [10]
O=CC(O)C(O)C(O)CO (stereo not given) | 109% (inactive) and 89.6% (inactive) | 81.9% (inactive) and 122% (inactive) | 110% (inactive) and 106% (inactive) | 57.6% (inactive) and 97.7% (inactive) | 101% (inactive) and 114% (inactive) | 116% (inactive) and 101% (inactive) | 105% (inactive) | 106% (inactive) | 98.4% (inactive) and 106% (inactive) | -41.1% (active) and 106% (inactive)
c1ccc2c(CC3=NCCN3)cccc2c1 | 101% (inactive) | 104% (inactive) and 97.2% (inactive) | 98% (inactive) and 101% (inactive) | 97.7% (inactive) and 108% (inactive) | 108% (inactive) and 110% (inactive) | 105% (inactive) and 107% (inactive) | 108% (inactive) and 116% (inactive) | 117% (inactive) and 116% (inactive) | 107% (inactive) and 99.6% (inactive) | 101% (inactive) and 105% (inactive)
O=C1CCN(Cc2ccccc2)C(=S)N1 | 65.4% (inactive) and 101% (inactive) | 94.5% (inactive) and 102% (inactive) | 106% (inactive) and 107% (inactive) | 106% (inactive) and 101% (inactive) | 100% (inactive) | 101% (inactive) | 92.4% (inactive) and 91.5% (inactive) | 123% (inactive) and 103% (inactive) | 114% (inactive) and 81.7% (inactive) | 106% (inactive) and 103% (inactive)
NC(=S)NS(=O)(=O)c1ccc(N)cc1 | 96.5% (inactive) | 110% (inactive) | 99.4% (inactive) | 106% (inactive) | 113% (inactive) | 108% (inactive) | 107% (inactive) | 123% (inactive) | 101% (inactive) | 104% (inactive)
O=[N+]([O-])c1ccc2nc3c4ccccc4c4ccccc4c3nc2c1 | 56.6% (inactive) | 59.4% (inactive) | 65.9% (inactive) | 91.7% (inactive) | 8.96% (active) | 100% (inactive) | 58.8% (inactive) | 72.9% (inactive) | 79.9% (inactive) | 58.9% (inactive)
CCN(CC)CCC(CNc1c2ccc([N+](=O)[O-])cc2nc2cc(OC)c(OC)cc12)c1ccccc1 (stereo not given) | -14.8% (active) | -5.85% (active) and -73% (active) | 6.28% (active) and -80.7% (active) | -13.3% (active) and -83.9% (active) | -53.2% (active) and -94.6% (active) | 27.3% (inactive) and -64.1% (active) | -49.8% (active) and -64% (active) | -38% (active) and -100% (active) | 44.4% (inactive) | 30.5% (inactive) and -58.4% (active)
CCN(CC)CCNc1cc(-c2cccc(OC(F)(F)F)c2)nc2ccc(N3CCCC3)cc12 | -29.4% (active) and -36.8% (active) and -10.8% (active) | -53.3% (active) and -33.8% (active) and 14.6% (inactive) | 39.7% (inactive) and 2.29% (active) and 22.4% (inactive) | 50.6% (inactive) and 5.44% (active) and 34.6% (inactive) | 59.3% (inactive) and 44.7% (inactive) and 30% (inactive) | 52.6% (inactive) and 10.9% (inactive) and 53.6% (inactive) | -14.8% (active) and 6.93% (active) and 25.2% (inactive) | 75.8% (inactive) and -2.31% (active) and 47.2% (inactive) | 66.4% (inactive) and -7.2% (active) and 38.9% (inactive) | 9.79% (active) and -16.8% (active) and 25.2% (inactive)
CC(C)N=c1cc2n(-c3ccc(Cl)cc3)c3ccccc3nc-2cc1Nc1ccc(Cl)cc1 | -35.4% (active) and 9.31% (active) | 2.57% (active) and -21.9% (active) and -42.6% (active) | 15.1% (inactive) and 48.7% (inactive) and 14.1% (inactive) | 38.3% (inactive) and 49.6% (inactive) and 11.3% (inactive) | 5.39% (active) and 11.1% (inactive) and 7.85% (active) | 37.6% (inactive) and 52.9% (inactive) and 42.6% (inactive) | 30.2% (inactive) and -9.37% (active) | -37.5% (active) and -71.1% (active) and -66.3% (active) | -13.2% (active) and 13.1% (inactive) | 23.2% (inactive) and -2.63% (active) and 39.2% (inactive)
Clc1ccc(NC(Nc2ccc(Cl)cc2)C(Cl)(Cl)Cl)cc1 | 99.4% (inactive) | 95.9% (inactive) | 93.6% (inactive) and 107% (inactive) | 79.9% (inactive) and 100% (inactive) | 82.4% (inactive) and 118% (inactive) | 100% (inactive) and 98% (inactive) | 75.3% (inactive) and 103% (inactive) | 89% (inactive) and 102% (inactive) | 109% (inactive) | 61.5% (inactive) and 99.4% (inactive)
O=C1NC(=O)C2(CCc3ccccc32)N1 (stereo not given) | 111% (inactive) and 95.6% (inactive) | 106% (inactive) and 95.6% (inactive) | 110% (inactive) and 102% (inactive) | 108% (inactive) and 78.7% (inactive) | 103% (inactive) and 108% (inactive) | 114% (inactive) and 101% (inactive) | 119% (inactive) and 106% (inactive) | 99.5% (inactive) and 114% (inactive) | 121% (inactive) | 109% (inactive) and 92.5% (inactive)
O=C(Nc1ccc([N+](=O)[O-])cc1Cl)c1cc(Cl)ccc1O | -3.74% (active) | -31.8% (active) and 1.92% (active) | -20.6% (active) and 5.74% (active) | 23.6% (inactive) and 41.7% (inactive) | 22.6% (inactive) and 17.4% (inactive) | 4.16% (active) and 12.8% (inactive) | 14.4% (inactive) | -10.7% (active) and -2.45% (active) | -6.4% (active) and -20.7% (active) | -26.7% (active) and -15.9% (active)
CC(=O)c1ccccc1O | 79% (inactive) | 106% (inactive) and 103% (inactive) | 112% (inactive) and 101% (inactive) and 105% (inactive) | 102% (inactive) and 98.4% (inactive) and 116% (inactive) | 110% (inactive) and 107% (inactive) and 111% (inactive) | 114% (inactive) and 102% (inactive) and 101% (inactive) | 102% (inactive) and 105% (inactive) and 101% (inactive) | 114% (inactive) and 109% (inactive) and 106% (inactive) | 95.7% (inactive) and 109% (inactive) and 98.9% (inactive) | 100% (inactive) and 98.6% (inactive) and 103% (inactive)
CC(C)(O)Cn1cc(-c2ccc3nc(OC4CC4)ccc3c2)c2c(N)ncnc21 | 49.9% (inactive) and 21% (inactive) | 55.3% (inactive) and 39.9% (inactive) | 90.2% (inactive) and 63.6% (inactive) | 84.7% (inactive) and 48.4% (inactive) | 96.3% (inactive) and 63.1% (inactive) | 83.4% (inactive) and 57.9% (inactive) | 74% (inactive) and 42.2% (inactive) | 109% (inactive) and 69.8% (inactive) | 71.1% (inactive) and 31.9% (inactive) | 94.9% (inactive) and 67.1% (inactive)
O=C(CN1CCN(c2cc3c(cc2F)c(=O)c(C(=O)O)cn3C2CC2)CC1)Nc1ccc(Cl)cc1 | 71.1% (inactive) and 71.4% (inactive) | 72.2% (inactive) | 78.8% (inactive) and 95% (inactive) | 105% (inactive) and 96% (inactive) | 85.3% (inactive) and 83.2% (inactive) | 63.4% (inactive) and 82.2% (inactive) | 93.8% (inactive) and 97.3% (inactive) | 94.4% (inactive) and 102% (inactive) | 87.7% (inactive) and 93.6% (inactive) | 101% (inactive) and 96.9% (inactive)
Cc1nn(-c2ccc(Cl)cc2)c2ncnc(N/N=C/c3ccccc3O)c12 | 4.8% (active) and 5.64% (active) | 37.1% (inactive) and 11.7% (inactive) | 14.1% (inactive) and 14% (inactive) | 47.5% (inactive) and 52.7% (inactive) | 19.5% (inactive) and 21.9% (inactive) | 4.44% (active) and 10.8% (inactive) | 23.9% (inactive) and 4.47% (active) | 34.9% (inactive) and 26.7% (inactive) | 81% (inactive) and 56.4% (inactive) | 19.1% (inactive) and 10.5% (inactive)
